NS1 function inh = inhibitors of influenza NS1 protein function | Potency, µM (highest dose often 46.1 µM), inactives show at the top dose activity, positive = more growth | 270,000 tested, 0.4% active; note: actives are rising curves; nearly all actives have a fitted effect of over 50% in size
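A cell-based growth assay was used: compounds that relieve NS1-induced slow growth of budding yeast raise OD600. Assay medium was yeast nitrogen base with ammonium sulphate and -URA supplement, pH 6.0, with 2% galactose.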
Pf growth 96h = P. falciparum growth inhibition at 96 hour, primary screen for plastid delayed-death inhibitors | Potency, µM (doses to about 28.7 µM), for the others: top-dose activity change, negative = inhibition, hits mostly inhibitors | 320,000 tested, 6.9% active | P. falciparum luciferase reporter growth, 96 h; active = well fitted inhibition curve with a large enough effect; inconclusive = small, poorly fitted or top-dose-only effect, or another doubt; inactive = no such curve, though single readings can be large or run the other way; note: % is set by controls: 0 for no effect and ±100 for the full control effect
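Delayed-death screen, second-generation endpoint: infected erythrocytes, 2% hematocrit, 0.05% parasitemia final; 96 hours at 37 C, 5% CO2; luciferase detection reagent; luminescence decrease equals reduced growth.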
RE007 growth inh = less growth of the S. pombe RE007 Vpr strain. Potency, µM (titrated, usually from 92.2 µM), without a hit: at the highest dose activity change, negative = less growth, usual class: inhibitors. 360,000 tested, 0.21% active. S. pombe RE007 Vpr strain, BacTiter-Glo ATP luminescence, 24 h; active = well fitted falling curve with a large enough effect; inconclusive = small, poorly fitted or top-dose-only effect; inactive = no such curve, though single readings can be large or run the other way; note: % is set by controls: 0 for no effect and ±100 for the full control effect; nearly all actives have a fitted effect of over 50% in size
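Fission yeast strain RE007, carrying one chromosomally integrated HIV-1 vpr copy, was seeded at OD 0.01 in PMG+AL medium with 23 nL pinned compound. After 24 h at 30 °C and 99% humidity, viability was read by BacTiter-Glo luminescence.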
SARS PLpro yeast = inhibitors of SARS-CoV papain-like protease in yeast; AID 485353; S. cerevisiae expressing SARS-CoV PLpro, growth rescue; 330,000 tested, 0.19% active; Potency, µM (titrated, usually from 32.9 µM), inactives show at the highest dose activity, positive = growth rescue, most hits filed as activators; note: 0% is about no effect; nearly all actives have a fitted effect of over 55% in size
Pf growth 48h = inhibits P. falciparum growth in the first generation, 48 h; 310,000 tested, 5.9% active; P. falciparum luciferase growth in erythrocytes, 48 h; Potency, µM (series often up to 28.7 µM), without a hit: at the top dose activity change, negative = inhibition, most hits filed as inhibitors; AID 504832; active = well fitted inhibition curve with a large enough effect; inconclusive = small, poorly fitted or top-dose-only effect, or another doubt; inactive = no such curve, though single readings can be large or run the other way; note: % is set by controls: 0 for no effect and ±100 for the full control effect
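Luciferase-expressing parasites in RBCs, 2% Hct / 0.1% parasitemia final; RPMI 1640 + 0.5% Albumax; 37 C, 5% CO2, one generation; luminescence read-out, lower signal = inhibition.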
An asterisk follows results filed as active; ? = inconclusive; . = not tested or not shown; [ ] = dose if it differs, or a comment. Sampled rows, rich in hits. Any-hit rate of the full collection: about 9.5%. Unless noted, calls come from the whole dose curve. Potency is the fitted concentration of half-maximal effect.

SMILES | NS1 function inh | Pf growth 96h | RE007 growth inh | SARS PLpro yeast | Pf growth 48h
O[Si](CCCN1CCCCC1)(c1ccc(F)cc1)C1CCCCC1 (stereo not given) | -12.1% | 0.104µM* | -12.8%[18.4 µM] | -0.5% | 0.0928µM*
CCOc1ccccc1N(C)C(=O)CCS(=O)(=O)c1ccc2c(c1)NC(=O)CO2 | 7.2% | 0.3% | 17.2% | -0.3% | -7.1%
Cc1ccc(C(=O)NCC2CCCN2S(=O)(=O)c2ccc(C)cc2)cc1 (stereo not given) | . | 10.4µM* | -4.6% | 1.6% | ?
CCn1c(SCc2ccccc2)nnc1-c1ccc(S(=O)(=O)N2CCCCC2)cc1 | -13.6% | 0.0% | 15.4% | -3.8% | 10.4µM*
O=[N+]([O-])C(/C=C(\Cl)[N+](=O)[O-])=C1N(Cc2ccc(Cl)nc2)CCN1Cc1ccc(Cl)nc1 | -6.6% | 6.57µM* | -4.3% | 2.5% | 2.33µM*
CC(=O)Nc1ccc(Nc2nc(C)c([N+](=O)[O-])c(Nc3ccc(NC(C)=O)cc3)n2)cc1 | 8.2% | 2.08µM* | 8.2% | -2.4% | -26.3%
Cc1ccc(S(=O)(=O)CC(C)(O)C(=O)Nc2cccc(C(F)(F)F)c2)cc1 (stereo not given) | -6.7% | 9.4% | 4.2% | -4.4% | -11.0%
CCOC(=O)c1ccc(NC(=S)N(CCCN(CC)CC)Cc2ccco2)cc1 | -15.4% | 14.7µM* | -9.2% | -2.1% | ?
CCn1cc(C(=O)N2CCc3ccccc32)c(=O)c2cc(S(=O)(=O)N3CCCC3)ccc21 | -3.5% | 11.7µM* | -10.2% | 16.0% | ?
Cc1ccccc1N1CC(C(=O)Nc2nnc(SCc3ccccn3)s2)CC1=O (stereo not given) | 3.4% | 7.38µM* | -13.8% | 2.5% | 13.1µM*
O=S(=O)(c1cc(Cl)ccc1Cl)N1CCN(Cc2ccc3c(c2)OCO3)CC1 | -50.2% | 10.4µM* | -7.8% | -2.9% | .
CC1CCN(Cc2c(C(=O)O)nnn2-c2nonc2N)CC1 | 2.0% | 1.47µM* | 4.3% | -1.2% | 18.7%
COc1ccc(CC(N)C(=O)NC2C(CO)OC(n3cnc4c(N(C)C)ncnc43)C2O)cc1 (stereo not given) | . | 0.338µM* | . | . | 0.379µM*
COc1ccc(S(=O)(=O)N2CCCC2C(=O)Nc2ccc(C)cc2)cc1 (stereo not given) | -9.5% | 62.4% | -10.7% | -0.2% | -25.7%
COc1ccccc1N(C)S(=O)(=O)c1ccc(Cl)c(C(=O)NCc2cccnc2)c1 | . | 0.0% | 4.1% | -0.2% | ?
Cc1ccc(-n2cc(CN(C)Cc3nccn3C)c(-c3ccc(F)cc3)n2)cc1 | 1.0% | -17.8% | 4.0% | -0.3% | 8.28µM*
O=C(Nc1ccccn1)c1cc(-c2cccnc2)nc2ccc(Br)cc12 | 4.5% | 2.8% | -7.5% | -7.2% | 3.7µM*
Cc1ccc(S(=O)(=O)N2CCCC(c3nc4c(nnn4Cc4ccc5c(c4)OCCO5)c(=O)[nH]3)C2)cc1 (stereo not given) | 17.2% | ? | -18.9% | -3.4% | ?
CN1CC[C@H](CN2c3ccccc3Sc3ccccc32)C1 | -7.2% | 4.78µM* | . | . | 3.79µM*
Nc1ccccc1-n1cccc1 | 0.6% | 31.6% | 8.6% | -0.8% | 87.1%
CC(C)NC(=O)C1CCN(C2CCN(C(=O)c3scc4c3CCCC4)CC2)CC1 | 0.7% | ? | 12.3% | 0.2% | ?
Cc1ccc(/C=N/NC(=O)CNC(=O)c2cccc([N+](=O)[O-])c2C)o1 | . | 33.5% | 6.0% | -2.2% | 17.8%
Cc1ccc(C(C)C)c(OCCn2ccnc2C)c1 | 3.8% | 11.7µM* | 0.4% | 0.8% | ?
CCN1N=C(c2ccccc2)Cn2c1nc1ccccc12 | -31.8% | 6.57µM* | -17.4% | 0.7% | .
O=[N+]([O-])c1cccc(-c2ccc(C(=S)N3CCOCC3)o2)c1 | 3.9% | ? | -15.3% | 0.3% | 186.1%
SMILES | NS1 function inh | Pf growth 96h | RE007 growth inh | SARS PLpro yeast | Pf growth 48h
O=C(CCC(=O)Nc1ccc(F)cc1)N/N=C/c1ccc(Br)cc1 | 1.6% | 3.7µM* | 4.3% | 0.8% | -7.3%
CCOC(=O)[C@]12CCCC=C1N(Cc1ccccc1)C(=O)[C@H](CC(=O)NCCc1ccccc1OC)C2 | . | . | 1.1% | . | .
COCCCN(CCC#N)C(=O)c1c(-c2c(Cl)cccc2Cl)noc1C | 0.0% | 23.2% | 11.3% | 0.6% | 49.8%
COc1cc(/C=C2\SC(=Nc3ccccc3)NC2=O)cc(Cl)c1O | 1.4% | 6.57µM* | -2.2% | -1.0% | 0.0%
COc1ccc(OC)c(NC(=O)COc2coc(CN3CCc4ccccc43)cc2=O)c1 | . | ? | -10.1% | -2.5% | 10.4µM*
COc1ccc(-n2c(SC)nc3sc4c(c3c2=O)CCN(C)C4)cc1 | 0.0% | 7.38µM* | -9.1% | 2.2% | 3.7µM*
CCOc1ccc(CN(C)C(=O)CNC(=O)c2sc3ccccc3c2Cl)cc1 | . | -19.3% | -12.2% | 3.9% | -16.5%
O=[N+]([O-])c1ccc(N/N=C/c2sc(N3CCOCC3)nc2-c2ccccc2)c(S(=O)(=O)Nc2ccccc2Cl)c1 | 0.7% | ? | 3.6% | 0.6% | 1.47µM*
CCN1/C(=C2\C(=O)N(C)C(=S)N2C)C=Cc2cc(C)ccc21 | -37.3% | 22.8% | -18.5% | -26.4% | 3.7µM*
O=c1[nH]c(C2CCN(S(=O)(=O)/C=C/c3ccccc3)CC2)nc2c1nnn2Cc1ccc(F)cc1 | ? | ? | -9.9% | 1.9% | 1.85µM*
CCn1c(=O)c(C(=O)CN2CCN(S(=O)(=O)c3ccc(C)cc3C)CC2)c(N)n(Cc2ccccc2)c1=O | -15.5% | 8.28µM* | 4.9% | 13.1% | ?
CCc1ccccc1NC(=O)CN1CCN(CC(=O)NCc2ccc(Cl)cc2)CC1 | . | ? | ? | 5.0% | ?
O=[N+]([O-])c1ccccc1S(=O)(=O)Nc1ccn(Cc2c(F)cccc2Cl)n1 | -7.4% | ? | 3.1% | -1.4% | -25.8%
c1cncc(N=c2scc(-c3cccc4ccccc34)n2CCCn2ccnc2)c1 | -3.0% | 9.28µM* | 21.6% | 8.1% | 9.28µM*
CCC1CCc2sc(C(=O)NNC(=O)c3ccncc3)cc2C1 (stereo not given) | . | 3.2% | -2.4% | . | -6.1%
CCN1C(=O)C2(C(C#N)=C(N)Oc3cc(C)oc(=O)c32)c2ccccc21 (stereo not given) | 0.8% | 31.9% | 3.1% | 3.2% | 8.2%
CCOC(=O)c1c(NC(=O)OC)sc(C(=O)N(CC)CC)c1C | -18.4% | ? | -10.1% | -2.8% | 5.86µM*
CCCN(CCC)CC(O)Cn1cc(/C=C/C(=O)c2ccccc2)c2ccccc21 (stereo not given) | . | -14.6% | -7.9% | -4.9% | ?
CC(c1ccccc1)n1cnc2ccccc21 (stereo not given) | -12.1% | 32.0% | 5.3% | -0.4% | -18.0%
